Measurements taken from ChEMBL document CHEMBL3988442, “University of Dundee, Small-Polar-MMV Screening Library” (2021).
The whole screen tested about 69,000 compounds, of which about 950 (1.4%) showed an effect of 50% or more. The entries come from a sample that favours strong results as a whole.

test system: Mycobacterium tuberculosis; assay: Cornell M. t heat shock assay; assay type: functional, organism-based; set-up: dose or concentration left out as unconfirmed; further: in the data most compounds retested in dose-response had high values

| SMILES | Percent Effect [%] |
| --- | --- |
| CCc1cc(=O)n(CCNC(=O)Nc2ccc(OC(F)(F)F)cc2)cn1 | 32.6 |
| CCN1CC2(CC1=O)CN(Cc1ccsc1)CCN(C(=O)C(C)C)C2.O=C(O)C(F)(F)F (stereo not drawn) | -8.211 |
| O=C(O)C(F)(F)F.O=C1CO[C@@H]2CN(CC3CCOCC3)C[C@H]2N1CC1CC1 | -5.405 |
| Cc1csc(NCC(=O)c2c[nH]c3ccccc23)n1.I | 13.99 |
| CC(C)(C)OC(=O)N1CC(=O)N(Cc2ccco2)CC(O)C1 (stereo not drawn) | 11.64 |
| CN(C)CCO[C@@H]1CC[C@H]2[C@H]1OCCN2C(=O)COc1ccccc1.O=C(O)C(F)(F)F | 10.1 |
| O=C(Nc1c(N2CCCC2)cccc1N1CCCC1)c1cnsn1 | 3.548 |
| O=C(O)C(F)(F)F.O=C(c1cc[nH]n1)N1CCc2onc(COc3cccnc3)c2C1 | 4.696 |
| COc1ccc(CNCc2ccnc(N3CCCC3)c2)c(OC)c1.Cl | 15.53 |
| O=C(NCc1ccccn1)[C@]12COC[C@H]1CN(Cc1cccnc1)C2.O=C(O)C(F)(F)F.O=C(O)C(F)(F)F.O=C(O)C(F)(F)F | -8.191 |
| CC(=O)N1C[C@@H]2CC[C@H](C1)N(S(=O)(=O)c1ccccc1Cl)C2 | -21.33 |
| CSc1ccc(CNC(c2ccccc2F)c2nccn2C)cc1.Cl (stereo not drawn) | 112.7 |
| CN(C)C(=O)c1nc2c(s1)CCCN2Cc1ccccc1 | 1.043 |
| CC(Cn1cccn1)NCc1csc(-c2ccccc2)n1 (stereo not drawn) | 29.32 |
| CC(C)c1nc2c(n1C)CCN(Cc1cccc(OCC(N)=O)c1)C2 | -13.93 |
| Cc1[nH]/c(=N\C(=O)c2csc(NC3CC3)n2)sc1C | 102.4 |
| O=C(O)C(F)(F)F.c1cnc(N2CCO[C@H]3[C@H](OCC4CC4)CC[C@@H]32)nc1 | 10.71 |
| CCOc1ccc2nc(CN3CCC(CN)C3)ccc2c1 (stereo not drawn) | 106.9 |
| Cc1ccc(C(=O)Nc2c(C(=O)N(C)C)nn(C)c2C)cc1 | -14.21 |
| Cc1cnn(CCNCc2csc(C)n2)c1 | 4.294 |

| SMILES | Percent Effect [%] |
| --- | --- |
| Cl.O=C(CCc1cccc(C2CCNCC2)n1)N1CCCCC1 | -1.304 |
| Cc1nnc2n1CCN(Cc1ncc(-c3ccccc3)o1)C2 | -5.111 |
| CNC(=O)c1cc2c(nc1N(C)C)CCN(c1ncc(C)cn1)CC2.O=C(O)C(F)(F)F | 38.06 |
| CN(C)c1nc2c(c(N3CCc4c(c(CO)nn4C)C3)n1)CCNC2 | -14.09 |
| Cn1nc(CNC(=O)c2ccc(OC(F)(F)F)cc2)c2c1CCOC2 | -19.12 |
| Cc1nccn1CCCn1cncc1-c1ccc2c(c1)CC(C)N2C.Cl (stereo not drawn) | 48.58 |
| CNC(=O)CN1CC[C@H]2CN(C(=O)c3ccccc3F)C[C@H]2C1.O=C(O)C(F)(F)F | -22.98 |
| Cc1cc(C)n(CC2CCCN2Cc2nc(N)c3ccccc3n2)n1 (stereo not drawn) | 96.02 |
| CC(Cn1ccnc1)NCc1cc(Br)c2c(c1)OCO2.Cl (stereo not drawn) | -15.88 |
| Cc1nc(NCc2noc(C3CCCO3)n2)c2ccsc2n1 (stereo not drawn) | 12.93 |
| Cc1cc(C(=O)N2CCc3nc(C4CCCCN4)ncc3C2)cs1.Cl (stereo not drawn) | -19.38 |
| Cn1c(C2CC2)nc2c1CCN(Cc1nc(-c3ccsc3)no1)C2 | 13.01 |
| CCCc1nc(NCCCOC)c2c(n1)c(C)nn2CC | -13.02 |
| COc1cc([C@@H]2N[C@H](c3nccs3)Cc3ccsc32)cc(OC)c1OC | -5.187 |
| CC(Cn1cccn1)NCc1csc2c1CCCC2 (stereo not drawn) | -4.744 |
| Fc1ccccc1CC1CCN(Cc2ccccn2)CC1 | 54.97 |
| CC(C)(C)CN1CC(O)CN(C(=O)c2cccc(C(F)(F)F)c2)CC1=O (stereo not drawn) | 51.48 |
| CN1CCN(S(=O)(=O)c2ncn(C)c2Cl)CC1 | -34.66 |
| CS(=O)(=O)N1CCN(c2ccnc(N3CCCCC3)n2)CC1 | 54.19 |
| C1CCCN(CC2CCCN(Cc3noc(C4CC4)n3)C2)CC1 (stereo not drawn) | 7.551 |

| SMILES | Percent Effect [%] |
| --- | --- |
| O=C(Nc1ccc(N2CCCCC2)nc1)N1CCc2sccc2C1 | 18.45 |
| c1ccc(-c2nc(CN3CCc4c(ncn4C4CC4)C3)cs2)cc1 | 62.99 |
| CC(=O)N[C@@H]1CN(C(=O)c2cccc(C(F)(F)F)c2)C[C@H]1O | -5.977 |
| CNC(=O)CN1CCOCC2(CCCN(Cc3ccsc3)C2)C1.O=C(O)C(F)(F)F.O=C(O)C(F)(F)F (stereo not drawn) | -10.69 |
| CC(C)(C)C(=O)N1C[C@H](c2ccsc2)[C@H]2CN(C3CCCC3)CC[C@H]21.Cl | -4.306 |
| CC(C)(C)c1cnc(CNCC2CCCN2c2cccnn2)o1 (stereo not drawn) | -26.2 |
| Cl.O=C1CC2(CCCNC2)C(=O)N1Cc1cccc(F)c1 (stereo not drawn) | -11.34 |
| CCOCC1CN(C2CCCC2)Cc2cnn(CC3CCOCC3)c21.O=C(O)C(F)(F)F.O=C(O)C(F)(F)F (stereo not drawn) | -13.36 |
| CN(C)C(=O)CC1CC2(CCN(CC3CC3)CC2)Oc2ccccc21.O=C(O)C(F)(F)F (stereo not drawn) | 11.01 |
| CN(CCC(O)c1ccccc1)Cc1ccccc1C#N (stereo not drawn) | 79.67 |
| COCCN1CC[C@@H]2OC(COCC(=O)N3CCCC3)CC[C@@H]21.O=C(O)C(F)(F)F (stereo partly drawn) | -19.46 |
| COc1coc(C(=O)Nc2nc(-c3ccncc3)cs2)cc1=O | -11.7 |
| CN(C)Cc1cc(C2CCN(C(=O)C3CC34CCC4)CC2)nn1C.Cl (stereo not drawn) | -10.56 |
| O=C(CN1CCOC(CNc2cccnn2)C1)NCc1cccs1 (stereo not drawn) | 104.8 |
| Cc1sc2nc(CCN)nc(N3CCS(=O)(=O)CC3)c2c1C | 12.97 |
| CCN(Cc1nc(COC)no1)C(=O)CCn1c(C)cc2ccccc21 | 35.71 |
| CCCS(=O)(=O)N1CC(=O)N(Cc2cccc(OC)c2OC)CC(O)C1 (stereo not drawn) | 3.552 |
| CSc1ccc(C(=O)N2CC(=O)N(CC(C)(C)C)CC(O)C2)cc1 (stereo not drawn) | 67.49 |
